Compound activity from PubChem.
The list is not random: actives were taken first. Their share in the collection is about 1.2%.
mIDH1 inhibitor: qHTS for Inhibitors of mutant isocitrate dehydrogenase 1 (IDH1): qHTS | IDH1-R132H enzyme, NADPH consumption, diaphorase/resazurin fluorescence | Potency, µM (highest dose often 76.6 µM), inactives show top-dose activity change, negative = inhibition, hits mostly inhibitors | 390,000 compounds, 0.093% hits; also: nearly all actives have a fitted effect of over 65% in size
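IDH1-R132H (0.5 ug/mL dispensed) in pH 7.5 Tris buffer was preincubated 30 min with compound, then given a substrate mix of 0.016 mM NADPH and 2 mM alpha-KG for 80 min at room temperature; remaining NADPH was read by diaphorase/resazurin fluorescence.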
GLS inhibitor: qHTS for Inhibitors of Glutaminase (GLS) | 410,000 compounds, 0.21% hits | Potency, µM (titrated, usually from 45.5 µM), for the others: at the highest dose activity change, negative = inhibition, usual class: inhibitors | GLS enzymatic activity, qHTS titration
Target sequence (O94925 whole entry, looked up): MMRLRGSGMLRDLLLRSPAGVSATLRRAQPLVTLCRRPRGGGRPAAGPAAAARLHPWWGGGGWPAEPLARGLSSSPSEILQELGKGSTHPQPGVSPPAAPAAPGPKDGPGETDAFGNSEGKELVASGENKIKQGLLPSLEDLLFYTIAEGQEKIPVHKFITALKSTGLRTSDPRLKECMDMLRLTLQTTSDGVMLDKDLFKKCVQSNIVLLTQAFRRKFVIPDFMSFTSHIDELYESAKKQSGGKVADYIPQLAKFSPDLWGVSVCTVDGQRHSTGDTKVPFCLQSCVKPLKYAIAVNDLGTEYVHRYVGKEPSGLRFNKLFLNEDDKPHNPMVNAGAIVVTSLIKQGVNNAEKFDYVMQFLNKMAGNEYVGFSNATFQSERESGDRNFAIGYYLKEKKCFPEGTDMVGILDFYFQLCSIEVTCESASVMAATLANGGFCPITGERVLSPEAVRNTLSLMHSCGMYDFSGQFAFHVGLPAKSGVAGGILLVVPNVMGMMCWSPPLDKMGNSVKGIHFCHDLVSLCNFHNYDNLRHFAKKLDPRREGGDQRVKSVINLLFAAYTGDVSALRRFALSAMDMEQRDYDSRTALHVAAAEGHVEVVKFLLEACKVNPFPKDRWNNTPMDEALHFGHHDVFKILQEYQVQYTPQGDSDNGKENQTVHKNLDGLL
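Human kidney-isoform GLS in 45 mM KH2PO4 pH 8.2, 0.02% Tween-20, with compound, started with 1mM L-Glutamine (added stock). Glutamate oxidase/HRP/Amplex red coupled fluorescence read at start and after 30 min at RT.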
TrxR1 substrate: qHTS Assay for Substrates of Mammalian Selenoprotein Thioredoxin Reductase 1 (TrxR1): qHTS | purified TrxR1 substrate turnover, NADPH consumption readout | Potency, µM (doses to about 114 µM), for inactives: at the highest dose activity change, negative = substrate turnover | 390,000 compounds, 0.01% hits | AID 588456, 2011; also: nearly all actives have a fitted effect of over 50% in size
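Rat TrxR1, dispensed at 90 nM, was prereduced with 400 uM NADPH (final) for 5 min at ~22 deg C, then incubated with compound 15 min before 400 uM selenite. A first-read NADPH fluorescence drop versus no-compound background flagged substrates.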
rTrxR1 inhibitor: qHTS Assay for Inhibitors of Mammalian Selenoprotein Thioredoxin Reductase 1 (TrxR1): qHTS | 390,000 compounds, 1% hits | recombinant rTrxR1, NADPH fluorescence consumption, selenite substrate | Thioredoxin reductase 1, cytoplasmic (Rattus norvegicus), O89049 | Potency, µM (highest dose often 114 µM), for inactives: at the top dose activity change, negative = inhibition, actives largely listed as inhibitors | AID 588453, 2011; also: nearly all actives have a fitted effect of over 65% in size
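Rat TrxR1 (90 nM in the dispensed reagent) was pre-reduced with 400 uM NADPH for 5 min at room temperature, then incubated with compound for 15 min. After 400 uM selenite was added, NADPH fluorescence (Ex 340/Em 450 nm) was followed for 8 min.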
An asterisk follows results filed as active; ? = inconclusive; nt = no result shown; ! = repeats disagree; [ ] = dose if it differs, or a comment. Calls follow the shape of the dose curve; as a rule, active = well fitted curve in the direction sought with a large enough effect; inconclusive = small, poorly fitted or top-dose-only effect, or another doubt; inactive = no such curve, though single readings can be large; an effect the other way counts as inactive or inconclusive. % is scaled to controls: 0 for no effect and ±100 for the full control effect; potency is read from the fitted curve at half-maximal effect.

SMILES	mIDH1 inhibitor	GLS inhibitor	TrxR1 substrate	rTrxR1 inhibitor
CCSc1ncc(Cl)c(C(=O)Nc2ccc(S(=O)(=O)N3CCC(C)CC3)cc2)n1	10%	-14%	-3%	21%
N=c1c(S(=O)(=O)c2ccc(Br)cc2)cc2c(=O)n3ccccc3nc2n1C1CCCC1	-6%	3%	22%	2%
COC(=O)c1cccc(Cn2c(Cl)c(/C=N/NC(=O)c3ccco3)sc2=O)c1	-2%	10%	-16%	40µM*
COc1ccc(C(C2C(=O)CC(C)(C)CC2=O)C2C(=O)CC(C)(C)CC2=O)cc1CO	-5%	6%	-4%	8.9µM*
COc1cc2cc(Oc3ccc4ccc(=O)oc4c3)c(=O)oc2cc1OC1OC(COC(=O)CC(C)(O)CC(=O)O)C(O)C(O)C1O (stereo not drawn)	-17%	?	36%	-28%
CCSC1(SCC)N=C(N)C2(C#N)C(c3ccc(OC)c(OC)c3OC)C12C#N (stereo not drawn)	-1%	19%	-11%	45µM*
COc1ccc(N2CC(NC(=O)/C=C\c3ccc(OC)c(OC)c3)CC2=O)cc1 (stereo not drawn)	11%	-9%	5%[57.1 µM]	5%[57.1 µM]
Cc1cccc(NC(c2ccc(C)s2)c2ccc3ccc(C)nc3c2O)n1 (stereo not drawn)	0%	-13%	-5%	71µM*
CCOc1ccccc1N(C(=O)CNS(=O)(=O)c1ccccc1)C(CC)C(=O)NCc1ccco1 (stereo not drawn)	6%	-1%	-2%	25µM*
CCN(CC)c1cc2c(cc1F)c(=O)c(S(=O)(=O)c1ccc(C)cc1)cn2Cc1ccc(F)cc1	0%	3%	52%	29%
CC(C)C[C@H]1CN([C@@H](CC(C)C)CN2CCC[C@H]2CN2C(=O)C(=O)NC[C@@H]2Cc2ccc(O)cc2)C(=O)C(=O)N1CC1CCCCCC1	nt	27%	nt	nt
CCn1nc(-c2ccccc2C)nc2c(=O)n(C)c(=O)nc1-2	nt	nt	14µM*	?
COc1cccc(C2Nc3ccccc3-c3nnc(SCc4ccccc4)nc3O2)c1OC (stereo not drawn)	7%	17%	2%	1%
COc1cc2nc(N3CCCN(C)CC3)nc(OC3CCN(C)CC3)c2cc1OC	nt	nt	119%	-24%
CNC(=O)C1(C(F)(F)F)C/C(=C/CCO)CCCO1 (stereo not drawn)	nt	nt	-3%	10%
O=[N+]([O-])c1ccc(N2CCN(c3ccc(O)cc3)CC2)cn1	3%	10µM*	7%[57.1 µM]	6%[57.1 µM]
Cc1cc(C(=O)NCc2ccccc2C)c2c(C)nn(-c3cccc(F)c3)c2n1	-15%	-2%	123%	65%
NC(N)=NCCCC(N)C(=O)O (stereo not drawn)	nt	-6%	nt	nt
COc1ccc(-c2nnc3sc(COc4ccccc4)nn23)cc1	-1%	7%	-5%	-8%
CCOc1ccc(NC(=O)CN2CCN(c3ccc(Cl)cc3)CC2)cc1	-3%	11%	9%[57.1 µM]	18%[57.1 µM]
O=S(=O)(O)c1cccc2c(N=Nc3ccc(O)c4ncccc34)cccc12	3%	8.9µM*	-10%	-14%
Cc1ccc(-c2ccccc2NC(=O)CS(=O)CC(=O)Nc2ccc(C)c(Cl)c2)o1 (stereo not drawn)	-6%	-5%	1%	3.5µM*
O=C(Cn1ncc(Cl)c(Cl)c1=O)NC1CCS(=O)(=O)C1 (stereo not drawn)	10%	-2%	-2%	13µM*
Cc1ccccc1-c1nnc2c3ccccc3c(C)nn12	-3%	1%	5%	11%
C=CCNC1=C(Cl)C(=O)N(c2ccccc2Cl)C1=O	1%	-9%	-6%	25µM*
SMILES	mIDH1 inhibitor	GLS inhibitor	TrxR1 substrate	rTrxR1 inhibitor
COc1ccc(-c2cc(C(=O)Nc3ccc(Cl)cc3Cl)c3ccccc3n2)cc1OC	1%	2%	22%	-15%
O=C(CCCCn1c(=O)c2ccccc2n(Cc2ccc(Cl)cc2)c1=O)NCc1ccccc1Cl	0%	-10%	-1%	5%
Fc1ccc(NC(=S)SCc2ccc3c(c2)OCO3)cc1F	-2%	19%	nt	nt
CCOc1cc(C2Nc3cccc4cccc(c34)N2)ccc1O	14%	3%	3%	25µM*
CN(C)c1cccc2c(C=C(C#N)C#N)ccc(N(C)C)c12	0%	23%	-11%	25µM*
Cc1ccc(N2C(=O)c3[nH]nc(-c4ccc(Cl)cc4)c3C2c2ccc(F)cc2)cc1 (stereo not drawn)	-20%	5%	4%	36%
O=C(N/N=C/c1ccc(N2CCCCC2)o1)c1ccccc1	7%	-2%	-3%	2.8µM*
C/C=C1\COC(C(=O)NCc2cccc(OC)c2OC)(C(F)(F)F)C=C1C=C1CCCCC1 (stereo not drawn)	3%	0%	-3%	5µM*
CSC1=C(C#N)C(=O)NC(c2ccccc2O)S1 (stereo not drawn)	1%	-2%	-2%[57.1 µM]	?
O=[N+]([O-])c1ccc(Oc2ccc(S(=O)(=O)Nc3ccccc3)cc2)cc1	-8%	-7%	13%[57.1 µM]	8%[57.1 µM]
CN(C)c1ccc(N=Cc2ccncc2)cc1	nt	nt	4%[0.0914 µM]	?
CCOc1cc(/C=C2\C(=O)NN(c3ccccc3)C2=O)cc([N+](=O)[O-])c1O	13%	?	-9%[57.1 µM]	-43%
CCNc1ccc(/C=C/c2ccnc3ccccc23)cc1	nt	nt	-11%	-10%[0.0914 µM]
C=C(C1=CCN(S(=O)C(C)(C)C)[C@H]1CCO)c1ccccc1 (stereo partly drawn)	-9%	-1%	2%	?
CCOC(=O)N1CCC2(CC1)OC(=O)C(C)=C2C(=O)NCc1ccccc1OC	5%	1%	5%	17%
O=C1C2C3C=CC(C4CC34)C2C(=O)N1/N=C/c1ccc(-c2cccc([N+](=O)[O-])c2)o1 (stereo not drawn)	2%	-4%	-14%	3%[57.1 µM]
O=C(/C=C\c1ccc(-c2ccccc2)o1)c1ccccc1	14%	3%	-7%	10µM*
CC(C)C[C@H]1CN(CCCC[C@H]2CNC(=O)C(=O)N2CCc2ccccc2)C(=O)C(=O)N1CCc1ccc(O)cc1	nt	9%	nt	nt
CCOC(=O)c1ccc2c(c1)C1C=CCC1C(C(=O)OCC)N2 (stereo not drawn)	3%	3%	2%	40µM*
Cc1cccc(NCCC(=O)c2ccc(Br)cc2)c1	3%	-4%	-3%	25µM*
COc1ccc(-c2cc(N)n(S(=O)(=O)c3c(F)c(F)c(F)c(F)c3F)n2)cc1OC	-4%	2%	0%	2.8µM*
CN(C(=O)COC(=O)c1ccc(Br)c([N+](=O)[O-])c1)c1c(N)n(Cc2ccccc2)c(=O)[nH]c1=O	10%	-4%	-7%	40µM*
COc1ccc(NC(=O)c2cc(S(=O)(=O)N3CCCC(C)C3)cn2C)c(OC)c1 (stereo not drawn)	-3%	9%	5%[57.1 µM]	21%[57.1 µM]
OC[C@H]1O[C@@H](n2cnc3c2NC=NC[C@H]3O)C[C@@H]1O	nt	1%	nt	nt
O=C(NCC(c1ccco1)S(=O)(=O)c1ccc(Cl)cc1)c1ccccc1F (stereo not drawn)	-5%	4%	4%[57.1 µM]	14µM*
CCCCc1ccc(NC(=O)CSc2nc3ccccc3nc2N2CCOCC2)cc1	-4%	-7%	0%	25%
